Compound activity: PubChem BioAssay, National Center for Advancing Translational Sciences (NCATS)
L3MBTL1 block = qHTS Assay for the Inhibitors of L3MBTL1. Lethal(3)malignant brain tumor-like protein 1 (Homo sapiens), Q9Y468. AlphaScreen L3MBTL1–H3K9me1 peptide binding. Potency, µM (highest dose often 57.1 µM), for inactives: top-dose activity, negative = inhibition, usual class: inhibitors. 0.66% of 230,000 active. AID 485360, 2010; also: potency is read from the fitted curve at half-maximal effect; % is scaled to controls: 0 for no effect and ±100 for the full control effect; nearly all actives have a fitted effect of over 60% in size
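AlphaScreen assay: L3MBTL1 (50 nM final) was preincubated 30 min at room temperature with biotinylated H3(1-15)K9me1 peptide (75 nM final), then 30 min with library compounds; streptavidin donor and nickel chelate acceptor beads (10 ug/mL final) added, 30 min dark.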
G9a block = qHTS Assay for Inhibitors of Histone Lysine Methyltransferase G9a. Histone-lysine N-methyltransferase EHMT2 (Homo sapiens), Q96KQ7. G9a H3K9 monomethylation, AlphaScreen, 2 h. Potency, µM (titrated, usually from 102 µM), without a hit: at the top dose activity, negative = inhibition, usual class: inhibitors. 8.8% of 350,000 active. AID 504332, 2011; also: potency is read from the fitted curve at half-maximal effect; % is scaled to controls: 0 for no effect and ±100 for the full control effect; nearly all actives have a fitted effect of over 75% in size
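Signal arises when biotinylated H3K9 peptide, once monomethylated, bridges streptavidin donor and antibody-captured acceptor beads. Enzyme at 20 nM was preincubated 15 min with test compounds; peptide 500 nM and SAM 20 uM then reacted for 2 h.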
HP1b chromo inh = HTS for Inhibitors of HP1-beta Chromodomain Interactions with Methylated Histone Tails; AlphaScreen HP1-beta / biotin-H3K9me3 peptide binding; Potency, µM (series often up to 114 µM), for the others: top-dose activity change, negative = inhibition, usual class: inhibitors; 0.56% of 390,000 active; also: potency is read from the fitted curve at half-maximal effect; nearly all actives have a fitted effect of over 70% in size
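HP1-beta protein (50 nM final) preincubated 30 min at room temperature with biotinylated H3(1-18)K9me3 peptide (50 nM) in PBS pH 7.4, 0.01% Tween-20, then compound added for 30 min. AlphaScreen streptavidin donor/nickel chelate acceptor beads (10 ug/mL final), 30 min dark, luminescence read.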
JMJD2A Tudor inh = qHTS Assay for Inhibitors of JMJD2A-Tudor Domain; Potency, µM (series often up to 114 µM), inactives show at the highest dose activity change, negative = inhibition, usual class: inhibitors; AID 504339, 2011; 4.4% of 390,000 active; Lysine-specific demethylase 4A (Homo sapiens), O75164; AlphaScreen JMJD2A-Tudor / H3K4me3 peptide binding; also: potency is read from the fitted curve at half-maximal effect; % is scaled to controls: 0 for no effect and ±100 for the full control effect; nearly all actives have a fitted effect of over 50% in size
PI5P4Ka inh = qHTS for Inhibitors of phosphatidylinositol 5-phosphate 4-kinase (PI5P4K) | Phosphatidylinositol 5-phosphate 4-kinase type-2 alpha (Homo sapiens), P48426 | PI5P4Kalpha enzyme, ADP-Glo luminescence, 60 min; hits give low values | max response, % | 1.2% of 330,000 active | AID 652105, 2013; active = max response of -50% or lower; inconclusive = between -30% and -50%; inactive = -30% or higher; also: value at the top dose of about 77 µM; % is scaled to controls: 0 for no effect and ±100 for the full control effect
Target sequence (P48426 whole entry, looked up): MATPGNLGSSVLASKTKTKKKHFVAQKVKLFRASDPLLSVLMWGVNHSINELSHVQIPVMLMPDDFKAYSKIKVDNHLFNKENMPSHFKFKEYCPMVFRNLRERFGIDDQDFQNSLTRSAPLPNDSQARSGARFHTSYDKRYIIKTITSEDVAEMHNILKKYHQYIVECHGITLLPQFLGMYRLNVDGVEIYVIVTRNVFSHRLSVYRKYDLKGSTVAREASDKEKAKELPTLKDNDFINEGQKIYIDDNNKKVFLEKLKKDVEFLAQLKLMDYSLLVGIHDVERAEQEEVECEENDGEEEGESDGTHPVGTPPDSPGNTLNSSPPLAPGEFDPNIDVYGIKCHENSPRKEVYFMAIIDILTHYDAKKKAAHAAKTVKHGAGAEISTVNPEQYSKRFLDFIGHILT
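Luminescence from ADP-Glo served as readout of PI5P4Kalpha activity in a qHTS format. Reaction: enzyme, substrate, compound, ATP at 5 microM final, 60 min at RT.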
BAZ2B block = qHTS Assay for Inhibitors of BAZ2B; AlphaScreen BAZ2B-H3K14Ac peptide displacement; Potency, µM (doses to about 114 µM), without a hit: top-dose activity change, negative = inhibition, usual class: inhibitors; 4.4% of 360,000 active; AID 504333, 2011; also: potency is read from the fitted curve at half-maximal effect; % is scaled to controls: 0 for no effect and ±100 for the full control effect; nearly all actives have a fitted effect of over 60% in size
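AlphaScreen luminescence quantifies BAZ2B engagement of H3K14Ac peptide; the protein and biotinylated peptide are both at 50 nM final, buffer PBS pH 7.4 with 0.01% Tween-20, all steps at room temperature.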
The depositor's hits bear a star; ? = inconclusive; nt = not tested or not shown; [ ] = remark or other dose. An excerpt weighted towards active compounds, which were near 11% of everything screened. Unless noted, calls follow the shape of the dose curve; as a rule, active = well fitted inhibition curve with a large enough effect; inconclusive = small, poorly fitted or top-dose-only effect; inactive = no such curve, though single readings can be large or run the other way.

SMILES | L3MBTL1 block | G9a block | HP1b chromo inh | JMJD2A Tudor inh | PI5P4Ka inh | BAZ2B block
COCCCN1C(=O)C(O)=C(C(C)=O)C1c1cccc(F)c1 (centres undefined) | ? | 50µM* | 11% | ? | -2 | ?
COc1cccc(/C=N/n2c(-c3cc(C)[nH]n3)n[nH]c2=S)c1O | -8% | nt | 10% | 2.8µM* | 8 | ?
CC1CC2(CCCCC2)N2C(=O)C(=O)c3cccc1c32 (centres undefined) | -15% | 71µM* | ? | ? | nt | ?
CCn1c(CCNC(=O)c2ccccc2Cl)n[nH]c1=S | -4% | nt | 33% | 40µM* | 5 | 4%
CNc1ncnc2c1ncn2[C@H]1C[C@H](O)[C@@H](CO)O1 | nt | 43%[59 µM] | nt | nt | nt | nt
COc1ccccc1NC(=S)NC(=O)CCc1ccccc1 | nt | -20% | 44% | 5% | 3 | -18%
Cc1cccc(-n2c(SCc3cc(=O)n4ccsc4n3)nc3ccccc32)c1 | ? | 5µM* | 8% | ? | -20 | -30%
CN(C)CCN1C(=O)C(O)=C(C(=O)c2cc3ccccc3o2)C1c1ccc(N(C)C)cc1 (centres undefined) | -9% | 50µM* | 20% | ? | 11 | ?
O=C(Nc1nnc(SCC(=O)N2CCCCC2)s1)C1CCCCC1 | ? | 4µM* | 14% | -33% | nt | -1%
CCCCC(=O)NC1(C(F)(F)F)C(=O)Nc2c1c(=O)[nH]c(=O)n2-c1ccc(F)cc1 (centres undefined) | nt | 5%[59 µM] | 23% | -18% | nt | -3%
c1cncc(-c2cncnc2NCc2cccs2)c1 | nt | -39%[0.501 µM] | nt | nt | nt | nt
Cc1ccc(C(=O)N/C(=C\c2ccc(F)cc2)C(=O)NCCCn2ccnc2)cc1 | nt | 8% | 55% | -15% | 0 | 79µM*
Cc1ccc(-n2c(=O)c3c(cnn3C)n(CC(=O)Nc3ccc(C)cc3C)c2=O)cc1 | nt | 1%[59 µM] | 17% | -12% | nt | -2%
O=C(Nc1nn[nH]n1)c1ccc(S(=O)(=O)N2CCCCC2)cc1 | 21% | 50µM* | 58% | ? | -24 | 71µM*
Cc1ccc(-c2cc(-c3ccccc3)nc(NN)n2)cc1 | -5% | 20% | 19% | ? | 11 | -11%
CSc1nc(-c2ccccc2)nc(N)c1C(C)=O | nt | ? | nt | nt | nt | -3%
N#C/C(=C\c1ccc(O)c(O)c1)S(=O)(=O)c1ccccc1 | ? | 3.2µM* | ? | ? | -20 | 10µM*
CC(C)Oc1ccc(CNC(=O)c2cnc3sc(N4CCCCCC4)nn3c2=O)cc1 | nt | -4%[59 µM] | 10% | -11% | nt | -17%
N#C/C(=C\c1ccccc1)c1nc(-c2cc3c(ccc4ccccc43)oc2=O)cs1 | nt | -6%[59 µM] | 40% | 1% | nt | 3%
c1ccc2c(Nc3ccc(N4CCOCC4)cc3)nc(N3CCOCC3)nc2c1 | -3% | nt | 1% | -33% | 1 | ?
